# Results taken from PubChem BioAssay (NCI).
# The panel holds about 83,000 compounds, 20% with a hit somewhere; the sample as a whole holds those more often.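 96-well plates, one dose, 48 hours. Percent growth reported; active if below 10.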 Active and inactive are the calls of the source.
# Tested on: T-47D breast
# Experiment: NCI-60 one-dose screen, 48 h (100 = growth as untreated, 0 = no growth, -100 = all killed)
# Settings: 10 µM unless noted
row,SMILES,growth
1,CC(=O)Nc1ccc(O)c(C)c1,95.9% (inactive)
2,O=C(c1cccc(C(=O)c2ccc3c4c(cccc24)C(=O)N(c2ccccc2)C3=O)c1)c1ccc2c3c(cccc13)C(=O)N(c1ccccc1)C2=O,76.3% (inactive)
3,Cc1ccc(S(=O)(=O)Oc2ccc3sc4c(CO)ccc(NCCN(C)C)c4c(=O)c3c2)cc1,-51.8% [100 µM] (active)
4,O=C1NC(=O)/C(=C\c2ccncc2)N1,101% (inactive)
5,O=C(c1ccccc1O)N1CCCC1,95.6% (inactive)
6,C1Cc2onc(-c3noc4c3CCC4)c2C1,108% (inactive)
7,O=S(=O)(O)c1ccc(O)c(C2CCCCC2)c1,89.1% (inactive)
8,CNc1ccccc1C(=O)N/N=C/C=C/c1ccccc1,29.5% (inactive)
9,O=C(O)CC1=CCCCC1,109% (inactive)
10,CC(C)c1ccc(C(=O)OCCCl)cc1,91.1% (inactive)
11,CCCCCCCCNC(=O)C(C)C,95.2% (inactive)
12,Cc1ccc(C)c2c1CCC2=O,103% (inactive)
13,CC1(C)CCC(C)(C)NC(=S)N1,98.5% (inactive)
14,COc1ccc(/C=N/NC(=O)COCC(=O)N/N=C/c2ccc(OC)cc2)cc1,104% (inactive)
15,Cc1ccccc1NC(=O)Oc1ccc(Cl)cc1C(=O)c1ccccc1,104% (inactive)
16,CC(=O)c1cccs1,90% (inactive)
17,CSc1cnc2ccccc2n1,81% (inactive)
18,CCCC(OC(C)=O)c1ccc2c(c1)OCO2 (centres undefined),100% (inactive)
19,CC(C)N(C(=O)c1ccccc1)C(C)C,99.5% (inactive)

row,SMILES,growth
1,O=C(O)c1ccc(OCc2ccccc2)cc1,83.7% (inactive)
2,COc1cc(C(=O)O)c(O)c(C(C)(C)C)c1,103% (inactive)
3,CC1(C)OC2C(CO)OC(n3ccc(=O)[nH]c3=O)C2O1 (centres undefined),89.4% (inactive)
4,Cc1cccnc1NC1OC(=O)c2ccccc21 (centres undefined),94.2% (inactive)
5,NS(=O)(=O)c1cc(=O)[nH]c(=O)[nH]1,113% (inactive)
6,CCC1CCC(C)NC1 (centres undefined),106% (inactive)
7,Cc1ccc2[nH]c3ccccc3c2c1,93% (inactive)
8,C=C1C(=O)C2CCN1CC2,98% (inactive)
9,C=CCNC(=S)N/C=C(/C(=O)c1ccccc1)c1ccccc1,99.4% (inactive)
10,CCc1ccccc1C(=O)N(CC)CC,92.8% (inactive)
11,CN(C)CCOC(=O)Nc1ccc(Cc2ccc(NC(=O)OCCN(C)C)cc2)cc1,105% [100 µM] (inactive)
12,CC(C)NC(=O)OCc1c(COC(=O)NC(C)C)c(-c2ccc(Cl)cc2)n2c1CCC2,36.3% (inactive)
13,Nc1ccc2c(c1)Cc1cc(N)c(N)cc1-2,84.4% (inactive)
14,CCOC(=O)C(=O)CC(=O)c1ccccc1,105% (inactive)
15,CCNc1ncnc2[nH]ncc12,103% (inactive)
16,COc1nc(Nc2cccc(C(F)(F)F)c2)nc(OC)n1,92.5% (inactive)
17,CC(=O)c1cccc(O)c1,103% (inactive)
18,CC(C)c1ccccc1NC(=O)N1CCC(C(C)C)CC1,111% (inactive)

# Tested on: BT-549 breast
# Experiment: as above
# Settings: 10 µM unless noted
row,SMILES,growth
1,CC(=O)Nc1ccc(O)c(C)c1,112% (inactive)
2,O=C(c1cccc(C(=O)c2ccc3c4c(cccc24)C(=O)N(c2ccccc2)C3=O)c1)c1ccc2c3c(cccc13)C(=O)N(c1ccccc1)C2=O,104% (inactive)
3,Cc1ccc(S(=O)(=O)Oc2ccc3sc4c(CO)ccc(NCCN(C)C)c4c(=O)c3c2)cc1,-91.2% [100 µM] (active)
4,O=C1NC(=O)/C(=C\c2ccncc2)N1,99.5% (inactive)
5,O=C(c1ccccc1O)N1CCCC1,88.9% (inactive)
6,C1Cc2onc(-c3noc4c3CCC4)c2C1,114% (inactive)
7,O=S(=O)(O)c1ccc(O)c(C2CCCCC2)c1,98.2% (inactive)
8,CNc1ccccc1C(=O)N/N=C/C=C/c1ccccc1,47.3% (inactive)
9,O=C(O)CC1=CCCCC1,96.1% (inactive)
10,CC(C)c1ccc(C(=O)OCCCl)cc1,100% (inactive)
11,CCCCCCCCNC(=O)C(C)C,107% (inactive)
12,Cc1ccc(C)c2c1CCC2=O,97.6% (inactive)
13,CC1(C)CCC(C)(C)NC(=S)N1,105% (inactive)
14,COc1ccc(/C=N/NC(=O)COCC(=O)N/N=C/c2ccc(OC)cc2)cc1,118% (inactive)
15,Cc1ccccc1NC(=O)Oc1ccc(Cl)cc1C(=O)c1ccccc1,92.3% (inactive)
16,CC(=O)c1cccs1,97% (inactive)
17,CSc1cnc2ccccc2n1,94.6% (inactive)
18,CCCC(OC(C)=O)c1ccc2c(c1)OCO2 (centres undefined),110% (inactive)
19,CC(C)N(C(=O)c1ccccc1)C(C)C,106% (inactive)

row,SMILES,growth
1,O=C(O)c1ccc(OCc2ccccc2)cc1,104% (inactive)
2,COc1cc(C(=O)O)c(O)c(C(C)(C)C)c1,105% (inactive)
3,CC1(C)OC2C(CO)OC(n3ccc(=O)[nH]c3=O)C2O1 (centres undefined),104% (inactive)
4,Cc1cccnc1NC1OC(=O)c2ccccc21 (centres undefined),97.6% (inactive)
5,NS(=O)(=O)c1cc(=O)[nH]c(=O)[nH]1,107% (inactive)
6,CCC1CCC(C)NC1 (centres undefined),101% (inactive)
7,Cc1ccc2[nH]c3ccccc3c2c1,102% (inactive)
8,C=C1C(=O)C2CCN1CC2,96.9% (inactive)
9,C=CCNC(=S)N/C=C(/C(=O)c1ccccc1)c1ccccc1,98.2% (inactive)
10,CCc1ccccc1C(=O)N(CC)CC,102% (inactive)
11,CN(C)CCOC(=O)Nc1ccc(Cc2ccc(NC(=O)OCCN(C)C)cc2)cc1,68.3% [100 µM] (inactive)
12,CC(C)NC(=O)OCc1c(COC(=O)NC(C)C)c(-c2ccc(Cl)cc2)n2c1CCC2,27% (inactive)
13,Nc1ccc2c(c1)Cc1cc(N)c(N)cc1-2,104% (inactive)
14,CCOC(=O)C(=O)CC(=O)c1ccccc1,109% (inactive)
15,CCNc1ncnc2[nH]ncc12,84.3% (inactive)
16,COc1nc(Nc2cccc(C(F)(F)F)c2)nc(OC)n1,91% (inactive)
17,CC(=O)c1cccc(O)c1,113% (inactive)
18,CC(C)c1ccccc1NC(=O)N1CCC(C(C)C)CC1,103% (inactive)
